Source: PubChem BioAssay AID1159580 (chemical genetic matrix, 2015)
Among all 5,500 compounds or so, about 2,000 (36%) were called active. About 18% were inconclusive and are not listed. Rule as the data show it: active = normalized growth mostly below about 0.91 (no sharp cut-off); inconclusive = no clear call, values can overlap the other calls; inactive = mostly above about 0.92. Some of the results follow.

Experiment: chemical genetic growth profiling, strain panel (AID 1159580);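 also: tested at 20 µM; growth read once vehicle control cultures reached saturation at 30 °C; 1 = growth at the plate median or of vehicle wells; lower values mean less growth of the strain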
Conditions: growth OD

Measured: normalized growth

COc1cc(-c2oc3cc(O)ccc3c(=O)c2O)cc(OC)c1OC
inactive: S. cerevisiae deletion strains, locus YAL013W, strain DEP1, active compounds read low 1.01 | S. cerevisiae deletion strains, locus YBR021W, strain FUR4, active compounds read low 1.02 | S. cerevisiae deletion strains, locus YBR229C, strain ROT2, active compounds read low 1.01 | S. cerevisiae deletion strains, locus YCL029C, strain bik1, active compounds read low 1.01 | S. cerevisiae deletion strains, locus YDL035C, strain GPR1, active compounds read low 1 | S. cerevisiae deletion strains, locus YDL074C, strain BRE1, active compounds read low 0.996 | S. cerevisiae deletion strains, locus YDL101C, strain DUN1, active compounds read low 0.999 | S. cerevisiae deletion strains, locus YDL134C, strain PPH21, active compounds read low 1 | S. cerevisiae deletion strains, locus YDL185W, strain tfp1, active compounds read low 0.996 | S. cerevisiae deletion strains, locus YDL192W, strain arf1, active compounds read low 0.999 | S. cerevisiae deletion strains, locus YDR101C, strain arx1, active compounds read low 1 | S. cerevisiae deletion strains, locus YDR150W, strain NUM1, active compounds read low 1.01 | S. cerevisiae deletion strains, locus YDR162C, strain NBP2, active compounds read low 0.989 | S. cerevisiae deletion strains, locus YDR318W, strain mcm21, active compounds read low 1.02 | S. cerevisiae deletion strains, locus YDR388W, active compounds read low 0.999 | S. cerevisiae deletion strains, locus YDR502C, strain sam2, active compounds read low 1 | S. cerevisiae deletion strains, locus YEL061C, strain CIN8, active compounds read low 0.998 | S. cerevisiae deletion strains, locus YER110C, active compounds read low 1.01 | S. cerevisiae deletion strains, locus YER155C, strain BEM2, active compounds read low 1.02 | S. cerevisiae deletion strains, locus YER167W, strain BCK2, active compounds read low 1.02 | S. cerevisiae deletion strains, locus YGL078C, strain dbp3, active compounds read low 0.995 | S. cerevisiae deletion strains, locus YGL086W, strain mad1, active compounds read low 1.02 | S. cerevisiae deletion strains, locus YGL248W, strain PDE1, active compounds read low 1 | S. cerevisiae deletion strains, locus YGR078C, strain PAC10, active compounds read low 0.989 | S. cerevisiae deletion strains, locus YGR135W, strain pre9, active compounds read low 0.981 | S. cerevisiae deletion strains, locus YGR229C, strain SMI1, active compounds read low 0.98 | S. cerevisiae deletion strains, locus YGR252W, strain gcn5, active compounds read low 1.06 | S. cerevisiae deletion strains, locus YHR030C, strain SLT2, active compounds read low 1.01 | S. cerevisiae deletion strains, locus YHR079C, strain IRE1 (second series), active compounds read low 1.01 | S. cerevisiae deletion strains, locus YHR094C, strain hxt1, active compounds read low 1.01 | S. cerevisiae deletion strains, locus YHR129C, strain ARP1, active compounds read low 0.998 | S. cerevisiae deletion strains, locus YHR200W, strain rpn10, active compounds read low 1.01 | S. cerevisiae deletion strains, locus YIL066C, strain RNR3, active compounds read low 1 | S. cerevisiae deletion strains, locus YIL073C, strain SPO22, active compounds read low 1.05 | S. cerevisiae deletion strains, locus YIL125W, strain kgd1, active compounds read low 1.01 | S. cerevisiae deletion strains, locus YIR030C, strain dcg1, active compounds read low 1.01 | S. cerevisiae deletion strains, locus YJL095W, strain BCK1, active compounds read low 0.984 | S. cerevisiae deletion strains, locus YJL134W, strain LCB3, active compounds read low 0.996 | S. cerevisiae deletion strains, locus YJL168C, strain set2, active compounds read low 1.01 | S. cerevisiae deletion strains, locus YJL187C, strain SWE1 (second series), active compounds read low 0.99 | S. cerevisiae deletion strains, locus YJR043C, strain POL32, active compounds read low 1.01 | S. cerevisiae deletion strains, locus YJR075W, strain HOC1, active compounds read low 1.01 | S. cerevisiae deletion strains, locus YKL009W, strain mrt4, active compounds read low 1.04 | S. cerevisiae deletion strains, locus YKL068W, active compounds read low 0.998 | S. cerevisiae deletion strains, locus YKL085W, strain MDH1 (second series), active compounds read low 1.02 | S. cerevisiae deletion strains, locus YKL085W, strain MDH1, active compounds read low 1.02 | S. cerevisiae deletion strains, locus YKL190W, strain CNB1, active compounds read low 1.01 | S. cerevisiae deletion strains, locus YKR001C, strain vps1, active compounds read low 1.01 | S. cerevisiae deletion strains, locus YLR039C, strain RIC1, active compounds read low 1.02 | S. cerevisiae deletion strains, locus YLR058C, strain SHM2, active compounds read low 0.999 | S. cerevisiae deletion strains, locus YLR102C, strain apc9, active compounds read low 1.01 | S. cerevisiae deletion strains, locus YLR262C, strain YPT6, active compounds read low 0.979 | S. cerevisiae deletion strains, locus YLR268W, strain sec22, active compounds read low 1 | S. cerevisiae deletion strains, locus YLR330W, strain CHS5, active compounds read low 1 | S. cerevisiae deletion strains, locus YLR342W, strain FKS1 (second series), active compounds read low 1.05 | S. cerevisiae deletion strains, locus YLR371W, strain rom2, active compounds read low 1.02 | S. cerevisiae deletion strains, locus YLR418C, strain cdc73, active compounds read low 0.974 | S. cerevisiae deletion strains, locus YML016C, strain PPZ1, active compounds read low 1 | S. cerevisiae deletion strains, locus YML032C, strain rad52, active compounds read low 1.03 | S. cerevisiae deletion strains, locus YML124C, strain tub3, active compounds read low 1.01 | S. cerevisiae deletion strains, locus YMR078C, strain ctf18, active compounds read low 1.02 | S. cerevisiae deletion strains, locus YMR223W, strain ubp8, active compounds read low 1.01 | S. cerevisiae deletion strains, locus YMR263W, strain SAP30, active compounds read low 1.01 | S. cerevisiae deletion strains, locus YMR307W, strain GAS1, active compounds read low 0.995 | S. cerevisiae deletion strains, locus YNL067W, strain RPL9B, active compounds read low 0.986 | S. cerevisiae deletion strains, locus YNL128W, strain TEP1, active compounds read low 0.996 | S. cerevisiae deletion strains, locus YNL153C, strain GIM3, active compounds read low 0.986 | S. cerevisiae deletion strains, locus YNL233W, strain BNI4, active compounds read low 0.969 | S. cerevisiae deletion strains, locus YNL250W, strain rad50, active compounds read low 1 | S. cerevisiae deletion strains, locus YNL271C, strain bni1, active compounds read low 1.02 | S. cerevisiae deletion strains, locus YNL298W, strain CLA4, active compounds read low 1.01 | S. cerevisiae deletion strains, locus YNL307C, strain MCK1, active compounds read low 1.02 | S. cerevisiae deletion strains, locus YNL322C, strain KRE1, active compounds read low 1 | S. cerevisiae deletion strains, locus YNR052C, strain pop2, active compounds read low 1.02 | S. cerevisiae deletion strains, locus YOL006C, strain TOP1, active compounds read low 0.999 | S. cerevisiae deletion strains, locus YOL012C, strain htz1 1.14 | S. cerevisiae deletion strains, locus YOL147C, strain pex11, active compounds read low 1.01 | S. cerevisiae deletion strains, locus YOR061W, strain CKA2, active compounds read low 1 | S. cerevisiae deletion strains, locus YOR069W, strain VPS5, active compounds read low 1 | S. cerevisiae deletion strains, locus YOR136W, strain idh2, active compounds read low 1.02 | S. cerevisiae deletion strains, locus YOR144C, strain elg1, active compounds read low 1 | S. cerevisiae deletion strains, locus YOR184W, strain ser1, active compounds read low 1.04 | S. cerevisiae deletion strains, locus YOR316C, strain cot1, active compounds read low 1 | S. cerevisiae deletion strains, locus YPL055C, strain LGE1, active compounds read low 1 | S. cerevisiae deletion strains, locus YPL241C, strain CIN2, active compounds read low 1.01 | S. cerevisiae deletion strains, locus YPR119W, strain clb2, active compounds read low 1 | S. cerevisiae deletion strains, locus YPR141C, strain kar3, active compounds read low 1.01 | S. cerevisiae deletion strains, locus YPR163C, strain tif3, active compounds read low 0.991 | S. cerevisiae deletion strains, locus YPR167C, strain met16, active compounds read low 1.01 | S. cerevisiae deletion strains, strain wtn01, active compounds read low 1 | S. cerevisiae strains, strain wild type, active compounds read low 0.994
